A selection: hits, their analogues and other compounds. The true share with any hit is near 0.55%.
Tb PFK inh-1 = T. brucei PFK enzyme inhibition | T. brucei PFK, ADP-Glo luminescence | Potency, µM (series often up to 57.5 µM), for the others: at the top dose activity, negative = inhibition, most hits filed as inhibitors | 0.17% of 330,000 active | AID 485367;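 note: 0% = uninhibited 1x PFK enzyme wells and -100% = no-enzyme wells; nearly all actives have a fitted effect of over 60% in size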
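PFK 1.25 nM, F6P 0.5 mM, ATP 0.1 mM, 0.1 M TEA pH 8.0, 5 mM MgCl2, 0.01% Tween20, 0.1% BSA; 45 min RT. ADP-Glo readout. qHTS titration up to 57 uM; curves fitted, compounds curve-classed.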
p53 reactivator = restores transcriptional activity of mutant p53; AID 504706; H1299 p53-A138V BP100-luciferase reporter, luminescence, 24 h; Potency, µM (titrated, usually from 92.2 µM), for inactives: at the top dose activity change, positive = activation, most hits filed as activators; 0.063% of 320,000 active; note: % of control where 0% means no effect; nearly all actives have a fitted effect of over 45% in size
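H1299 (p53-null), stable ts p53-A138V + BP100-Luc; 1000 cells/well, Opti-MEM/10% FBS; cpd 4 pt, 1:5; 24 h, 37 deg C, 5% CO2; detection reagent 10 min RT; luminescence.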
S-ASM inh = human S-ASM enzyme inhibition. placental ASM, HMU-PC fluorogenic substrate, 60 min. Potency, µM (highest dose often 57.5 µM), without a hit: at the top dose activity change, negative = inhibition, usual class: inhibitors. 0.006% of 340,000 active. AID 504937
Target sequence (P17405 47-631 limits assumed): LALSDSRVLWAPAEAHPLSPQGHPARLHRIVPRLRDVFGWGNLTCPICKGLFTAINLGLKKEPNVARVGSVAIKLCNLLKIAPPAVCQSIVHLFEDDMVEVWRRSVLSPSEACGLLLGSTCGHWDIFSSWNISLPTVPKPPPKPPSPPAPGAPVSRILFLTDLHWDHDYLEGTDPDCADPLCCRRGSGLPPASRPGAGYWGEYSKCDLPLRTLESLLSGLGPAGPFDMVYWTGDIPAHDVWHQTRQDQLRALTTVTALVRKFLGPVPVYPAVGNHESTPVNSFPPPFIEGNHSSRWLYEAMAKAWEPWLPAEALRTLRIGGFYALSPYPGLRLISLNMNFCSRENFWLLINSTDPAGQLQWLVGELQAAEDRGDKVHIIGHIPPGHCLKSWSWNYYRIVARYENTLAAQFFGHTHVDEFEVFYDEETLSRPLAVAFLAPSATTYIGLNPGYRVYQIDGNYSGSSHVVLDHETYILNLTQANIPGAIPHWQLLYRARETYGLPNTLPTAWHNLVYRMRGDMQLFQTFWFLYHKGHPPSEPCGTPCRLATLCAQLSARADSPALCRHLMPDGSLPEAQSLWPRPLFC
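Human placenta-derived ASM preincubated with compound 10 min at room temperature, then reacted with 9 uM (final) fluorogenic HMU-PC substrate for 60 min at 37 C. Stop solution raises pH to 10; fluorescence read at Ex 386/Em 447 nm.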
KAT2A inh = blocks human GCN5L2 histone acetyltransferase. Q92830. GCN5L2 HAT assay, ThioGlo1 CoA-SH fluorescence. Potency, µM (top dose mostly 58.9 µM), without a hit: at the highest dose activity change, negative = inhibition, actives largely listed as inhibitors. 0.21% of 390,000 active; note: % is set by controls: 0 for no effect and ±100 for the full control effect
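Preincubate 20nM GCN5L2 with compound 15 min, RT → add 50uM ThioGlo1 + 75uM H3(1-25) + 70uM acetyl-CoA → read fluorescence 0 and 20 min. Primary qHTS; fluorescent artifacts likely.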
ERG-DNA inh = inhibitors of human ERG Ets domain-DNA interaction. P11308. fluorescence polarization, His-ERG Ets domain / labelled DNA. Potency, µM (titrated, usually from 76.9 µM), for the others: top-dose FP activity, negative = inhibition, hits mostly inhibitors. 0.028% of 370,000 active. AID 624246; active = well fitted inhibition curve with a large enough effect in the polarisation, with a control signal flat; inconclusive = small, poorly fitted or top-dose-only effect, or effect the other way, or a change in a side signal; inactive = no such curve, though single readings can be large or run the other way; the % refers to the polarisation;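 note: polarization taken with two DNA probes labelled with fluorescein and Texas red; % of control where 0% means no effect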
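His-tagged ERG Ets domain (1 uM in the protein solution; 300mM KCl, 50mM Tris-HCl, 1mM EDTA, 1mM DTT, pH 7.5) received compound, then a probe mix of 5 nM fluorescein-DNA and 100nM Texas-615-DNA. Fluorescence polarization was read for both dyes.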
AT treatment = candidate therapy for ataxia-telangiectasia. Potency, µM (series often up to 57.5 µM), for the others: at the top dose activation, usual class: activators. 0.19% of 320,000 active. AID 485349. F2112 A-T fibroblasts, KAP-1 phosphorylation AlphaLISA; neocarzinostatin DNA damage 30 min before lysis; note: % of control where 0% means no effect; nearly all actives have a fitted effect of over 45% in size
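hTERT-immortalized A-T patient fibroblasts (F2112), 500 cells/well in OPTI-MEM, 1% FBS, got compounds for 60 min, then NCS for 30 min at 37C. Lysates were then assayed for phospho-KAP-1 by AlphaLISA (anti-pKAP1 donor, anti-KAP1 acceptor beads), 6 hr at 25C.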
TbPFK ATP = Tb phosphofructokinase inhibition, orthogonal luminescence; Tb PFK enzyme, ATP depletion, Kinase-Glo Plus luminescence; shares compounds with Tb PFK inh-1; 47% of 1,100 active; Potency, µM (doses to about 57.5 µM), inactives show at the top dose inhibition; AID 504636; calls by dose curve; note: nearly all actives have a fitted effect of over 60% in size
Tb PFK inh-2 = validation of T. brucei phosphofructokinase inhibitors; Potency, µM (series often up to 57.5 µM), for the others: at the top dose activity change, negative = inhibition, actives largely listed as inhibitors; shares compounds with Tb PFK inh-1; purified T. brucei PFK, ADP-Glo luminescence, 45 min; AID 504637; 41% of 1,100 active;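 note: plate controls were full PFK enzyme control for no effect and no enzyme control for full effect; nearly all actives have a fitted effect of over 60% in size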
Active calls of the source: *; i = inactive; u = inconclusive; x = no result shown; [ ] = dose if it differs, or a comment. Unless noted, calls come from the whole dose curve; as a rule, active = well fitted curve in the direction sought with a large enough effect; inconclusive = small, poorly fitted or top-dose-only effect, or another doubt; inactive = no such curve, though single readings can be large; an effect the other way counts as inactive or inconclusive. Potency is the fitted concentration of half-maximal effect.

SMILES	Tb PFK inh-1	p53 reactivator	S-ASM inh	KAT2A inh	ERG-DNA inh	AT treatment	TbPFK ATP	Tb PFK inh-2
NS(=O)(=O)c1ccc(N/N=C/c2ccc(O)c(O)c2O)c([N+](=O)[O-])c1	u	-5.3%	-4.5%	u	-7.2%	-10.5%	u	u
O=C(NCCS(=O)(=O)N1CCN(c2cccc(Cl)c2)CC1)c1ccc2c(c1)OCO2	u	0.5%	-5.0%	-0.8%	-0.3%	4.6%	21.3µM*	u
CC(C)c1cc2c(c(O)c1O)[C@]1(C(=O)O)CCCC(C)(C)C1CC2 (some centres not stated)	x	x	x	-6.2%	x	x	x	x
O=C(Oc1ccccc1)N1CCC2(CC1)CN(Cc1ccncc1)C2	x	x	x	-13.3%	x	x	x	x
COc1ccc(C(=O)COC(=O)/C=C/c2ccccc2)c(OC)c1	u	u	-1.7%	u	18.4%	7.9%	u	-14.3%
CCOP(=S)(OCC)Oc1nc(Cl)c(Cl)cc1Cl	0.2%	3.1%	-1.2%	u	12.0%	u	x	x
CCCN1CCc2cccc3c2C1Cc1ccc(O)c(O)c1-3 (configuration not stated)	x	x	x	-4.6%	x	x	x	x
O=C(O)C1C2C=CC(C2)C1C(=O)Nc1ccc(Cl)c(Cl)c1 (configuration not stated)	21.3µM*	x	1.0%	-4.9%	-7.5%	12.0%	18.3%	-13.2%
OC[C@H]1O[C@@H](n2cnc3cc(Cl)c(Cl)cc32)[C@H](O)[C@H]1O	x	x	x	-2.0%	x	x	x	x
Cc1nn(C)c(C)c1-c1cccc2c1CCC(N(C)C)C2 (configuration not stated)	x	x	x	24.8%	x	x	x	x
CCN1C[C@@]2(COC)CCC(OC)[C@]34C5C[C@]6(O)[C@@H](OC)C[C@](OC(C)=O)(C([C@H](OC)C23)[C@H]14)C5[C@H]6OC(=O)c1ccc(OC)cc1 (some centres not stated)	x	x	x	-7.9%	x	x	x	x
O=C(OCc1ccc(Cl)c(Cl)c1)c1cnccn1	u	2.8%	-0.2%	0.0%	-3.0%	-3.7%	23.9µM*	26.9µM*
Cc1ccc(Cl)cc1NC(=O)C[n+]1ccc(Cc2ccc([N+](=O)[O-])cc2)cc1	u	-0.2%	-4.0%	-5.7%	2.4%	5.4%	u	u
O=C1OC(/C(=C\Nc2ccc(F)cc2F)[N+](=O)[O-])c2ccccc21 (configuration not stated)	u	-11.3%	-0.6%	-11.6%	-1.3%	18.7%	3.4%	-1.0%
Cc1cc(=O)[nH]c(Nc2ccc(Cl)cc2)n1	21.3µM*	23.0%	-0.2%	-5.8%	10.7%	-5.8%	8.49µM*	19µM*
Cc1cc2c(N)cccc2nn1	7.57µM*	-6.0%	-3.5%	u	11.2µM*	x	6.1%	-1.8%
O=C(Cn1ccc2ccccc2c1=O)NCCC(=O)N1CCN(c2cccc(Cl)c2)CC1	23.9µM*	3.5%	-1.9%	-0.8%	-12.6%	11.2%	u	u
COc1ccc(S(=O)(=O)NNC(=O)c2cc3cc4ccccc4nc3s2)cc1	u	4.1%	u	2.9%	-8.8%	-8.8%	-35.1%	u
OC[C@@H]1[C@@H](O)[C@H](O)[C@H]2[C@@H](O)CCN21	x	x	x	-15.5%	x	x	x	x
CCCCn1c(NC(=O)c2ccc(Br)o2)c(C(=O)OCC)c2nc3ccccc3nc21	3.6%	17.2%	i	-11.7%	4.5%	9.3%	x	x
CN1CCc2cccc3c2[C@@H]1Cc1ccc(O)c(O)c1-3	4.26µM*	-5.2%	12.8%	-11.8%	10.3%	11.2%	1.69µM*	6.01µM*
CCOC(=O)N(C)OC(=O)Nc1ccc(Cl)c(Cl)c1	1.51µM*	1.3%	-6.8%	-6.6%	x	7.7%	23.9µM*	u
C=C(C)C(=O)Nc1cccc(C2=NOC3(C2)C[C@H](C(N)=O)N(C(=O)c2ccccc2C(=O)c2ccccc2)C3)c1 (some centres not stated)	10.7µM*	-6.7%	-5.1%	17.3%	8.6%	25.8%	0.675µM*	0.849µM*
CC(=O)OC1C(=O)[C@]2(C)C(O)CC3OC[C@]3(OC(C)=O)C2[C@@H](OC(=O)c2ccccc2)[C@]2(O)CC(O)C(C)=C1C2(C)C (some centres not stated)	x	x	x	-1.9%	x	x	x	x
O=C(O)C1C2CCC(O2)C1C(=O)Nc1ccc(F)c(F)c1 (configuration not stated)	-1.3%	u	3.9%	-7.6%	-12.2%	5.3%	x	x
SMILES	Tb PFK inh-1	p53 reactivator	S-ASM inh	KAT2A inh	ERG-DNA inh	AT treatment	TbPFK ATP	Tb PFK inh-2
CN(C)c1ccc(/C=N/NC(=O)c2ccnn2C)cc1	u	1.8%	11.9%	-10.8%	-4.5%	3.1%	-15.0%	-11.8%
O=c1oc2cccnc2n1CCS(=O)(=O)c1ccc(F)cc1	-3.3%	11.7%	-4.6%	-1.7%	7.9%	-3.4%	x	x
COc1ccc2c3c1OC1C[C@@H](O)C=C[C@@]31CCN(C)C2 (some centres not stated)	x	x	x	-7.3%	x	x	x	x
Nc1ccccc1C(=O)O	x	x	x	-12.4%	x	x	x	x
Cc1noc(C)c1C(=O)N1CCC2(CCCN(CC(C)C)C2)CC1	x	x	x	13.0%	x	x	x	x
N#CN=C1SCCN1Cc1ccc(Cl)nc1	x	x	x	-0.3%	x	x	x	x
F/C(COc1ccc2c(c1)[nH]c1ccccc12)=C1/CN2CCC1CC2	x	x	x	-10.6%	x	x	x	x
Cc1c(-c2ccc(Cl)cc2)oc(=O)c2c(N)n(-c3ccccc3)nc12	u	4.9%	-4.7%	-6.0%	2.8%	6.6%	u	u
Cc1ccc(CC(=O)NNC(=O)c2ccncc2)cc1C	u	2.1%	5.2%	-17.1%	-12.3%	-2.7%	13.5µM*	21.3µM*
O=[N+]([O-])c1ccc(CSc2nnc(-c3cnccn3)o2)cc1	23.9µM*	18.3%	1.5%	-5.9%	-9.4%	-1.0%	u	u
O=C(O)C1OC(Oc2cc3oc(-c4ccccc4)cc(=O)c3c(O)c2O)C(O)C(O)C1O (configuration not stated)	6.75µM*	14.0%	-6.9%	-11.3%	-3.2%	6.5%	u	9.53µM*
Nc1cc(N)cc(C(=O)Nc2ccc3c(c2)C(=O)NC3=O)c1	u	-0.5%	14.5%	-4.5%	15.8%	7.6%	u	u
C=CCN1CC[C@@]23c4c5ccc(O)c4O[C@H]2/C(=N\N=C2/CC[C@@]4(O)[C@H]6Cc7ccc(O)c8c7[C@@]4(CCN6CC=C)[C@@H]2O8)CC[C@]3(O)[C@@H]1C5	x	x	x	-6.4%	x	x	x	x
